Autofluor counter – counter-screen for toxin protease inhibitors: compound fluorescence | compound autofluorescence counterscreen, microsphere flow cytometry; hits give high values | fluorescence intensity (concentration not given with the values) | actives 3.1% (n = 360,000) | AID 624483; in the data active = fluorescence intensity above about 16000; inconclusive = no clear call, values can overlap the other calls
Anthrax LF prot – anthrax lethal factor protease inhibition | P15917 | multiplex microsphere protease cleavage assay, LF | inhibition, % at 10 µM | actives 0.12% (n = 360,000) | AID 588501
BoNT F protease – blocks Botulinum neurotoxin F light chain protease. inhibition, % at 10 µM. actives 0.22% (n = 360,000). Multiplex microsphere protease cleavage assay, flow cytometry; in the data active = inhibition above about 35%, passing the limit was not always enough; inconclusive = no clear call, values can overlap the other calls
BoNT-A LC inh2 – inhibitors of Botulinum neurotoxin A light chain protease; multiplex microsphere protease substrate cleavage, flow cytometry; inhibition, % at 10 µM; actives 0.17% (n = 360,000); AID 588499
Large screens that a line does not name were inactive. A selection: hits, their analogues and other compounds. The true share with any hit is near 3.5%. Cut-off read from the data, not from the text of the source, unless noted: active = inhibition above about 30%; inconclusive = no clear call, values can overlap the other calls; inactive = below that.

O=C(COc1ccccc1Br)NCc1ccccn1	Autofluor counter 22895
CC1(C)Cc2ccccc2-c2nnc(SCc3ccccc3)n21	none
O=C(Nc1ccc2c(c1)OCCO2)C1CCN(c2nnnn2-c2ccccc2)CC1	Autofluor counter 16234
CSc1nsc(SCC(=O)Nc2c(C)n(C)n(-c3ccccc3)c2=O)n1	Autofluor counter 20801
CCOc1ccc(NC(=O)CN2CCN(CC(=O)Nc3ccc(Cl)c(C(F)(F)F)c3)CC2)cc1	Autofluor counter 26476
CCc1nnc(NC(=O)CSc2nc(C)c3c(c2C#N)CCCC3)s1	none
Cc1ccnc(N2CCC(C(=O)Nc3ccc4c(c3)CCC4)CC2)n1	Autofluor counter 17140
Cc1csc(Sc2nc3c(c(=O)[nH]c(=O)n3C)n2Cc2ccccc2Cl)n1	none
CCn1c(COc2ccc(=O)n(-c3ccccc3)n2)nnc1SCc1ccc(OC)cc1	none
O=C(O)c1cccc(S(=O)(=O)Nc2ccc3c(c2)OCO3)c1	Autofluor counter 21051, BoNT-A LC inh2 inconclusive
Cc1ccc(NC(=O)COC(=O)CCc2c(C)nc3ncnn3c2C)cc1C	none
O=C(/C=C/c1ccccc1)NNC(=O)C1CC1	Autofluor counter 21872
Cc1cc2nc(SCC(=O)Nc3nonc3C)c3c(c2cc1C)CCCC3	Autofluor counter 22694, BoNT-A LC inh2 inconclusive
CC(C)Oc1ccc(C(=O)O)cc1	none
C/C(=N\NS(=O)(=O)c1ccc(Cl)c([N+](=O)[O-])c1)c1ccc(C)o1	none
CCCn1c(SCC(=O)N2CCCc3ccccc32)nc2c1c(=O)n(C)c(=O)n2C	Autofluor counter 21086
CCOc1ccccc1N1CCN(Cc2ccc(OC)c(OC)c2OC)CC1	Autofluor counter 21368, BoNT-A LC inh2 inconclusive
O=C(O)c1cc(S(=O)(=O)N2CCOCC2)c[nH]1	none
CC1CCN(CCCNC(=O)c2nn(C)c3c2CS(=O)(=O)c2ccccc2-3)CC1	none
COC(=O)NC1CC2C=CC1C1C=CC21 (configuration not stated)	none
COC(=O)c1[nH]c2cc(OC)ccc2c1NC(=O)CCN1CCN(c2ccccc2)CC1	Autofluor counter 23523
Cc1cccc(NC(=O)Nc2ccccc2)n1	none
CCOc1cc(CNCCc2ccc(S(N)(=O)=O)cc2)cc(Cl)c1OCc1ccccc1	none
COc1ccc(S(=O)(=O)Nc2c(C(=O)O)[nH]c3ccccc23)cc1	none
O=C(CSc1ccc2nnc(-c3cccnc3)n2n1)Nc1ccccc1F	none
CCCCNC(=S)N(C)/N=C/c1c(C)[nH]c2ccccc12	BoNT-A LC inh2 32
CCNC(=O)CC1SC(=Nc2cccc(Cl)c2C)N(C)C1=O (configuration not stated)	Autofluor counter 16300
CC(C)(C)OC(=O)N1Cc2[nH]c3ccccc3c2C[C@@H]1C(=O)O	none
O=C(NC(Cc1ccccc1)C(=O)O)c1ccc(S(=O)(=O)N2CCOCC2)cc1 (configuration not stated)	Autofluor counter 19429
COc1ccccc1C(=O)N(Cc1ccc(Cl)cc1)C1CCS(=O)(=O)C1 (configuration not stated)	none
CCC1CCCCN1CCCNC(=O)c1ccc(CS(=O)(=O)c2ccccc2C)o1 (configuration not stated)	none
Cc1cc(-c2c(C(=O)N3CCOCC3)c(C)nn2-c2cccc(C(F)(F)F)c2)no1	BoNT F protease inconclusive, BoNT-A LC inh2 inconclusive
O=C(NC1CCS(=O)(=O)C1)Oc1ccccc1 (configuration not stated)	none
Cc1c(-c2ccccc2)oc2c(C(=O)N3CCN(c4ccc([N+](=O)[O-])cc4)CC3)cccc2c1=O	none
COc1cc(OC)cc(C(=O)NCc2ccc3c(c2)OCO3)c1	BoNT F protease inconclusive
COc1ccc2c(C)cc(SCC(=O)N3CCOCC3)nc2c1	BoNT F protease 36
O=C(NC1CCCCC1)n1c(=O)oc2ccccc21	Autofluor counter 23174
CCOc1ccc2[nH]c(=O)c(C(c3nnnn3C3CCCCC3)N3CCN(CC)CC3)cc2c1 (configuration not stated)	Autofluor counter 21002, BoNT-A LC inh2 inconclusive
O=c1oc2ccccc2cc1-c1csc(Cc2nc(-c3ccc(Br)cc3)cs2)n1	Autofluor counter 16508, BoNT-A LC inh2 inconclusive
CC(Sc1nc2ccccc2o1)C(=O)O (configuration not stated)	Autofluor counter 20941
S=c1[nH]nc(C2CCCCC2)n1/N=C/c1ccncc1	none
CCCC1=C(C(=O)OCC)C(/C=C/c2ccccc2)n2ncnc2N1 (configuration not stated)	Autofluor counter 21846, BoNT-A LC inh2 inconclusive
Cc1cc(C)nc(N2CCC(C(=O)Nc3cccc(C(F)(F)F)c3)CC2)n1	Autofluor counter 17064
O=C(Nc1cccc(C(F)(F)F)c1)c1cccc(NS(=O)(=O)c2ccc(O)c(C(=O)O)c2)c1	BoNT F protease inconclusive
Cn1c(SCc2nc(-c3ccc(Cl)cc3)no2)nnc1-c1ccccc1	Autofluor counter 20554
CC1CC(C)(C)NC(=S)N1CC(=O)NCc1ccc(Cl)cc1 (configuration not stated)	BoNT F protease 47
COc1ccc(S(=O)(=O)NCc2ccccn2)cc1OC	BoNT F protease inconclusive
CC(=O)c1cccc(S(=O)(=O)N2CCn3cccc3C2C)c1 (configuration not stated)	none
Cc1cccc(C(=O)Nc2cccnc2Cl)c1	BoNT-A LC inh2 66
COCCNC(=O)c1ccc(Cn2c(=S)[nH]c3cc4c(cc3c2=O)OCO4)cc1	Autofluor counter 22929
O=C(Nc1cccc(F)c1)C1CCN(c2nnnn2-c2ccccc2)CC1	none
O=C(NCc1ccccn1)c1cccc([N+](=O)[O-])c1	Autofluor counter 24684
Cc1cc(OCC(=O)OCC(=O)NCc2cccs2)ccc1Cl	none
CC(NC(=O)c1cc(-c2ccc3c(c2)OCO3)nc2ccccc12)C(C)(C)C (configuration not stated)	Autofluor counter 21612
Cc1cc(NC(=O)Cn2nnc3sc4c(c3c2=O)CCC(C(C)(C)C)C4)no1 (configuration not stated)	Autofluor counter 24311, BoNT-A LC inh2 inconclusive
C=CCc1ccccc1OCC(O)CN1CCN(c2ccc(OC)cc2)CC1 (configuration not stated)	Autofluor counter 23665, BoNT-A LC inh2 inconclusive
CC(=NNC(=O)c1cccs1)c1ccc2c(c1)OCCO2	none
CC(=O)Nc1nc(SCc2ccc(Cl)cc2Cl)n[nH]1	Autofluor counter 19910, BoNT-A LC inh2 inconclusive
COc1ccccc1CN1CCCCC1c1cccnc1 (configuration not stated)	Autofluor counter 22672
CCOC(=O)c1c(-n2c(C)cc(C=C3C(=O)NC(=S)NC3=O)c2C)sc2c1CCCC2	Anthrax LF prot 38, BoNT-A LC inh2 36
O=S(=O)(c1ccc(Cl)nc1)N1CCCC1	none
COc1ccccc1CNC(=O)COC(=O)C1CCN(S(=O)(=O)c2c(Cl)cccc2Cl)CC1	none
CC1CCN(c2nc3c(c(=O)n(C)c(=O)n3C)n2CCSc2nc3ccccc3s2)CC1	none
COc1ccc(NC(=O)C(CC(=O)O)Cc2ccc(Br)cc2)cc1 (configuration not stated)	BoNT F protease inconclusive
CCCCC1CC1C(=O)Nc1ccc(OC)c(OC)c1 (configuration not stated)	Autofluor counter 16567
COc1ccc(-n2cnnc2SCC(=O)N2CCN(c3ccccc3)CC2)cc1	none
Cc1cccc(NS(=O)(=O)c2cccc(C(=O)NCC(c3ccc(F)cc3)N3CCOCC3)c2)c1 (configuration not stated)	none
